# The list is not random: actives were taken first. Their share in the collection is about 22%.
# CYP2C9 inhib: blocks human cytochrome P450 2C9. 96,000 tested, 20% active. CYP2C9 Supersomes, luciferin-H conversion, luminescence. P11712. inhibition, % at 5 µM. AID 777;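 active = blocking of liver enzyme CYP2C9 beyond about 50% at 5 µM, limit read from the data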
# CYP2C19 activ: increases human CYP2C19 enzyme activity | recombinant CYP2C19, luciferin-H EGE luminescence; hits give high values; 0 = fully inhibited enzyme, 1 = untreated enzyme | activation factor at 5 µM | 96,000 tested, under 10 active | AID 1025;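 active = activation factor of at least 2 at 5 µM in the primary screen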;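 also: 0 = wells with 2.5 mM tranylcypromine and 1 = vehicle-only wells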
# Target sequence (P33261 whole entry, looked up): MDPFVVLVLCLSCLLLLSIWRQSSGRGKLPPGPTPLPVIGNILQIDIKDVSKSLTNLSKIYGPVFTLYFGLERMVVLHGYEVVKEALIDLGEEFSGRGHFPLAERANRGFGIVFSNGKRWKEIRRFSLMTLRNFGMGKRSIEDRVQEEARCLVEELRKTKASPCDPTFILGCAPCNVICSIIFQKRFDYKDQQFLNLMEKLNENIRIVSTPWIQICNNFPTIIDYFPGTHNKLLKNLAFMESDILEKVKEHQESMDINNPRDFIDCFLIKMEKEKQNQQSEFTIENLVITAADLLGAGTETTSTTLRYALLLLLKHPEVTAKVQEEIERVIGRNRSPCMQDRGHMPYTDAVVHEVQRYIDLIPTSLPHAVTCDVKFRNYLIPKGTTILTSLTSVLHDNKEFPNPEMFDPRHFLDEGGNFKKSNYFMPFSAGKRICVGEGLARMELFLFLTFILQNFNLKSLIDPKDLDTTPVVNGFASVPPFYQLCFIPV
# Measles CPE: protection of cells from measles virus; Measles virus-infected cells, CPE protection, absorbance; protection (pct of control), % at 4 µM; 140,000 tested, 1.5% active; in the data active = protection mostly above about 24%, no sharp cut-off; inactive = mostly below about 26%
# CYP2C19 inh: human CYP2C19 inhibition; CYP2C19 Supersomes, luciferin-H EGE luminescence, 30 min; inhibition, % at 5 µM; 96,000 tested, 21% active; AID 778;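 active = CYP2C19 inhibition above a set limit at 5 µM in the primary screen, cut at about 50% in these data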;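 also: plate controls were negative control wells for no effect and 2.5 mM tranylcypromine positive control for full effect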
# CYP2C9 activ: activators of human CYP2C9. P11712. recombinant CYP2C9, luciferin-H conversion, luminescence; hits give high values; factor 1 = untreated enzyme, 0 = blocked. activation factor at 5 µM. 96,000 tested, 1.4% active. AID 1024;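 active = activation factor of 2 or more for CYP2C9 at a 5 µM dose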;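 also: 0 = sulfaphenazole-blocked wells and 1 = vehicle-only wells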
# * = called active by the depositor; / = not tested or not shown.
SMILES,CYP2C9 inhib,CYP2C19 activ,Measles CPE,CYP2C19 inh,CYP2C9 activ
O/N=C/c1ccccc1OCc1ccccc1Cl,21,0.7,19,34,0.8
Cc1ccc(-c2noc(C3CCN(S(=O)(=O)c4ccc5c(c4)OCCO5)CC3)n2)o1,-20,0.9,14,5,1.2
CCC(C)NC(=O)CN(c1ccc(OC)cc1)S(=O)(=O)c1ccc(NC(C)=O)cc1 (stereo not drawn),57*,0.6,21,38,0.4
CCCCOc1cccc(-c2nnc(N)s2)c1,23,0.7,1,31,0.8
Brc1cccc(-c2nnc3sc(CN4CCC5(CC4)OCCO5)cn23)c1,14,0.9,13,6,0.9
c1ccc(N2CCN(C3CCSC3)CC2)cc1 (stereo not drawn),2,0.7,4,28,1
Cc1ccc(Cn2c(SCCN3CCOCC3)nc3c2c(=O)n(C)c(=O)n3C)cc1,49,0.9,2,10,0.5
COc1cc(OC)cc(C(=O)Nn2c(C)nc3ccccc3c2=O)c1,53*,0.6,4,36,0.5
CCCN=Cc1sc2ccc(OCC)cc2c1O,-52,0.3,2,69*,1.5
Cc1cc(NC(=O)c2noc3c2CCc2ccccc2-3)no1,-4,1,4,1,1
O=C(NCN1CCc2ccccc2C1)c1ccccc1,20,0.2,6,81*,0.8
N#CCSc1nnc(C2CCCCC2)n1Cc1ccccc1,35,0.5,24,48,0.6
Cc1ccc(/C=N/n2c(COc3ccccc3)n[nH]c2=S)s1,77*,0.9,5,15,0.2
CC(O)C(=O)N/N=C/c1cccc(Cl)c1Cl (stereo not drawn),-12,0.9,4,8,1.1
CC1(C)NC(=O)N(CCOCCOc2ccc3ccccc3c2Br)C1=O,-4,0.1,12,88*,1
Cc1ccccc1OCc1nnc(SCC(=O)Nc2ccc3nc(SCC(=O)NC(C)(C)C)sc3c2)n1C,75*,0.5,6,53*,0.2
CS(=O)(=O)N(CC(=O)Nc1ccc2c(c1)OCO2)Cc1ccccc1,48,0.3,4,70*,0.5
CCOC(=O)c1sc(NC(=O)c2cccc(S(=O)(=O)N3c4ccccc4CC3C)c2)cc1C (stereo not drawn),/,/,4,/,/
COc1ccc(C(=O)Nc2ccc3c(c2)C(=O)c2ccccc2C3=O)cc1OC,/,/,7,/,/
COc1ccc(C)cc1S(=O)(=O)N1CCN(c2cccc(C(F)(F)F)c2)CC1,24,0,7,98*,0.8
CCC(=O)c1ccc(O)c(CC=C(C)C)c1,64*,0.4,0,58*,0.4
CCCCCCCOC1(c2ccccc2)OC(=O)c2ccccc21 (stereo not drawn),76*,0.2,5,78*,0.2
COc1cccc(-c2nc3ccccc3c(=O)n2NC(=O)c2cccnc2Cl)c1,/,/,6,/,/
Clc1ccc(CSc2nc3ccncc3[nH]2)cc1,89*,0,6,98*,0.1
O=C(Nc1ccc2oc(=O)ccc2c1)c1ccc(-c2ccc(Cl)cc2)o1,/,/,2,/,/
SMILES,CYP2C9 inhib,CYP2C19 activ,Measles CPE,CYP2C19 inh,CYP2C9 activ
COC(=O)C1=C(C)N(c2ccc(OC)c(OC)c2)C(=O)C1,74*,0.8,25,18,0.3
C=CCN(Cc1cccc(OC)c1OC)S(=O)(=O)N(C)C,20,0.7,5,33,0.8
COc1ccc(-n2ncc3c(N4CCCCC4)ncnc32)cc1,/,/,30,/,/
COc1ccc(C(=O)c2ccc(OC)c(N)c2)cc1N,-156,0.8,3,22,2.6*
CCCC(=O)NC(=S)Nc1cccc(C(C)=O)c1,44,0.7,0,33,0.6
COc1ccc(Cn2cc(C(=O)c3ccccc3)c(=O)c3cc(OC)ccc32)cc1,/,/,3,/,/
O=C(O)C1CC=CCC1C(=O)Nc1ccc(Oc2ccc(Cl)cc2)cc1 (stereo not drawn),/,/,8,/,/
O=C(c1noc2c1CCCC2)N1CCN(Cc2ccccc2)CC1,4,0,10,97*,1
CC(=O)c1cccc(NC(=O)N2CCCC2C(=O)Nc2cccc(C)c2)c1 (stereo not drawn),53*,0.6,2,45,0.5
O=C(CN1CCN(c2ccc(Cl)cc2)CC1)Nc1cccc(F)c1,67*,0.6,8,39,0.3
